# Compound activity deposited in PubChem BioAssay by National Center for Advancing Translational Sciences (NCATS).
# Sampled rows, rich in hits. Any-hit rate of the full collection: about 12%.
# BAZ2B inh: blocks human BAZ2B; Potency, µM (top dose mostly 114 µM), actives largely listed as inhibitors; Q9UIF8; 360,000 compounds, 4.4% hits; AlphaScreen BAZ2B-H3K14Ac peptide displacement; further: nearly all actives have a fitted effect of over 60% in size
#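 Complex of BAZ2B and biotin-H3K14Ac (50 nM apiece) forms over 30 min at RT, then faces library compounds up to 110 uM for another 30 min; AlphaScreen beads added, 20 min dark incubation, luminescence read.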
# PI5P4Ka inh: blocks human PI5P4K alpha kinase activity; P48426; PI5P4Kalpha enzyme, ADP-Glo luminescence, 60 min; active compounds read low; max response, %; 330,000 compounds, 1.2% hits; AID 652105; active means max response of -50% or lower; inconclusive means between -30% and -50%; inactive means -30% or higher; further: value at the top dose of about 77 µM
#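 qHTS, 1536-well: enzyme/substrate mix, compound by pin tool, 5 microM ATP final; RT 60 min; ADP-Glo reagents 1 (45 min) then 2 (30 min); luminescence.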
# HP1b chromo inh: inhibitors of HP1-beta chromodomain binding to methylated histone tails | P83916 | AlphaScreen HP1-beta / biotin-H3K9me3 peptide binding | Potency, µM (top dose mostly 114 µM), actives largely listed as inhibitors | 390,000 compounds, 0.56% hits | AID 540317; further: nearly all actives have a fitted effect of over 70% in size
# Target sequence (P83916 whole entry, looked up): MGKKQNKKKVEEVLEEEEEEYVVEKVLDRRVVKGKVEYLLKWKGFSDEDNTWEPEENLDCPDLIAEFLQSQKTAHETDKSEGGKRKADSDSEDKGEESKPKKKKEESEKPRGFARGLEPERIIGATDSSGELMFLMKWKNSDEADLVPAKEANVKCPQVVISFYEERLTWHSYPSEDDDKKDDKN
#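 HP1-beta protein (50 nM final) preincubated 30 min at room temperature with biotinylated H3(1-18)K9me3 peptide (50 nM) in PBS pH 7.4, 0.01% Tween-20, then compound added for 30 min. AlphaScreen streptavidin donor/nickel chelate acceptor beads (10 ug/mL final), 30 min dark, luminescence read.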
# G9a inh: inhibitors of human histone lysine methyltransferase G9a. Q96KQ7. G9a H3K9 monomethylation, AlphaScreen, 2 h. Potency, µM (series often up to 102 µM), usual class: inhibitors. 350,000 compounds, 8.8% hits. AID 504332; further: nearly all actives have a fitted effect of over 75% in size
# Target sequence (Q96KQ7 913-1193 limits assumed): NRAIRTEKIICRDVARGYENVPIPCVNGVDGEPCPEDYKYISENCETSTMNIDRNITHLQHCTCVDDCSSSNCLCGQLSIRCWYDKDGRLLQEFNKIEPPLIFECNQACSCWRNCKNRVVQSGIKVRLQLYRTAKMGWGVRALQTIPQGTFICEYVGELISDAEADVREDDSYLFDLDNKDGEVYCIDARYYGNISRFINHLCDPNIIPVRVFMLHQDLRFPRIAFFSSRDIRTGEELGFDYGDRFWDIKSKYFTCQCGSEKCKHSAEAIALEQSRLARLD
#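 Quantitative HTS format: methyltransferase activity on a biotin-tagged H3K9 peptide is measured by AlphaScreen, using a rabbit anti-monomethyl-H3K9 antibody with streptavidin donor and anti-IgG acceptor beads. Final levels are 20 nM enzyme, 500 nM peptide, 20 uM SAM; 2 h RT.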
# PLK1 PBD block: inhibitors of human PLK1 polo-box domain binding | Potency, µM, usual class: inhibitors | AID 720504 | P53350 | Plk1 PBD binding of FITC phosphopeptide, fluorescence polarization | 360,000 compounds, 2.8% hits; further: series mostly up to about 57 µM; nearly all actives have a fitted effect of over 65% in size
# JMJD2A Tudor: blocks the human JMJD2A Tudor domain; O75164; AlphaScreen JMJD2A-Tudor / H3K4me3 peptide binding; Potency, µM (doses to about 114 µM), most hits filed as inhibitors; 390,000 compounds, 4.4% hits; AID 504339; further: nearly all actives have a fitted effect of over 50% in size
# Hits are given with their value; - = inactive; ? = inconclusive; . = no result shown; [ ] = another dose, or the depositor's remark. Unless noted, the call rests on the fitted dose curve; in most records, active means well fitted curve in the direction sought with a large enough effect; inconclusive means small, poorly fitted or top-dose-only effect, or another doubt; inactive means no such curve, though single readings can be large; an effect the other way counts as inactive or inconclusive.
SMILES,BAZ2B inh,PI5P4Ka inh,HP1b chromo inh,G9a inh,PLK1 PBD block,JMJD2A Tudor
Cc1cccc(NC(=O)C(C)SCc2nc3sc(C)c(C)c3c(=O)[nH]2)n1 (stereo not drawn),-,-,-,45µM,-,-
CCOc1ccc(N2C(=O)c3cccnc3C2Nc2ccc(F)cc2)cc1 (stereo not drawn),-,.,-,56µM,-,-
COc1cc(/C=C2/C(=N)N3C(=NC2=O)SN=C3S(=O)(=O)C(C)C)ccc1OC(=O)c1ccco1,56.2µM,-75.2,-,39.8µM,21.2µM,-
O=C(O)c1cccc(Cl)n1,-,-,-,39.8µM,-,-[11.4 µM]
C=CCc1ccc(OCC(O)CN2CCN(Cc3ccc(Cl)cc3)CC2)c(OC)c1 (stereo not drawn),?,-,-,50µM,-,-
c1ccc(CNc2nc(N3CCN(Cc4ccccc4)CC3)nc3ccccc23)cc1,50.1µM,-,-,?,-,-
CCC1Nc2ncnc(N3CCN(c4ccccn4)CC3)c2N(Cc2ccc(Cl)cc2)C1=O (stereo not drawn),56.2µM,-,-,-[2.33 µM],-,?
COc1cccc(OC)c1C(=O)OCC(=O)N(C)c1ccccc1,-,-,-,-,27µM,?
Cc1ccccc1-n1nc2c(c1NC(=O)c1cccc(F)c1)CS(=O)C2 (stereo not drawn),-,-,-,50µM,-,-
NS(=O)(=O)c1ccc(NC(=O)CSc2cn[nH]n2)cc1,-,-,-,45µM,-,-
Cc1ccccc1OCCSc1nnc(-c2ccc([N+](=O)[O-])cc2)o1,?,.,?,-,.,?
CCCOc1ccc(-c2nonc2NC(=O)c2oc3ccc(Cl)cc3c2C)cc1OCCC,-,.,-,-,.,-
CC(Oc1cccc(Br)c1)C(=O)NNC(=O)CCS(=O)(=O)c1ccccc1 (stereo not drawn),.,-,-,.,-,-
O=C(Nc1ccc(C(=O)O)cc1)Nc1ccc([N+](=O)[O-])cc1,-,-,-,-,-,-
O=C(N/N=C/c1cc(Br)c(O)c(Br)c1)c1cc2c(ccc3ccccc32)o1,40µM,-103,?,?,21µM,79µM
CCOC(=O)N1CCC(NC(=O)c2ccccc2C(=O)O)CC1,-,-,-,-,-,-
COc1ccc(/C=C(\NC(=O)c2ccccc2)C(=O)NCc2cccnc2)cc1,-,-,-,-,-,-
COc1ccc(NC(=O)C(CC(C)C)NC(=O)C2CCC(C)CC2)c(OC)c1 (stereo not drawn),-,-,-,?,?,-
COc1cc(OC)c(NC(=O)c2oc3ccc4c(c3c2C)C(=O)CC(C)(C)O4)cc1Cl,-,.,-,-,.,-
COc1ccc(-c2noc(-c3ccc(N4CCCC4)c([N+](=O)[O-])c3)n2)cc1,-,.,-,-,.,-
CC1CN(S(=O)(=O)c2cccc(-c3csc(-c4ccccc4)n3)c2)CC(C)O1 (stereo not drawn),-,-,-,18µM,-,-
CC1CC(C)(C)N(C(=O)NC2CCCCC2)c2ccccc21 (stereo not drawn),-,-,-,-,-,-
Cc1cc2c(cc1NS(=O)(=O)c1ccc(Br)cc1)n(C)c(=O)c(=O)n2C,-,.,-,-,.,-
CCOC(=O)C1CCCN(C(=O)c2cccc(NC(=O)c3nsc4ccccc34)c2)C1 (stereo not drawn),?,.,-,-,.,-
c1ccc(C2=Nc3c(ccc4ccccc34)C(c3ccncc3)=NN2)cc1,35µM,-,?,.,-,35µM
SMILES,BAZ2B inh,PI5P4Ka inh,HP1b chromo inh,G9a inh,PLK1 PBD block,JMJD2A Tudor
Cc1ccc(-n2ncc(C(=O)N3CCN(C4CCCCC4)CC3)c2C2CCN(C(=O)OC(C)(C)C)CC2)cc1C,-,.,-,-,.,-
CCOC(=O)c1sc(NC(=O)c2ccc(S(=O)(=O)N3CCOCC3)cc2)nc1-c1ccccc1,-,-,-,44.7µM,-,-
CCOC(=O)c1c(-c2ccc(OC)cc2)csc1NC(=O)CCN1CCOCC1,22.4µM,-,?,3.55µM,-,20µM
CN1CCN(C(=O)c2c(O)c3cccc4c3n(c2=O)CCC4)CC1,.,-,-,14µM,-,-
CC(C)Cn1c(SCC(=O)Nc2ccc3[nH]c(=O)[nH]c3c2)nc2ccccc2c1=O,-,-,-,?,-,-
c1ccc2c(c1)OCCOCCOc1ccccc1OCCOCCO2,-,-,-,-,-,-
CC(=O)Nc1ccc(S(=O)(=O)Nc2nc3ccccc3nc2N2CCc3ccccc3C2)cc1,-,-,-,-,-,-
O=C(N1CCOCC1)N1CCN(c2nc(-c3ccccc3)cs2)CC1,?,-,-,45µM,-,-
Cc1ccc(/C=N/n2c(C3CCCCC3)n[nH]c2=S)o1,-,-,?,2µM,?,10µM
Cc1cccc(C(=O)n2c(=S)nc3ccccn32)c1,-,?,-,2.24µM,23.8µM,-
CCOC(=O)C1=C(O)/C(=C/c2ccccn2)SC1=Nc1ccc(Cl)cc1,-,-,-,-,-,-
COC(=O)c1sc2ccccc2c1N,-,-,-,?,27µM,-
COCCNc1nc2nonc2nc1N1C[C@H]2CC[C@H]1C2,-,-,-,79µM,-,-
CCc1nnc(SCc2ccc(F)cc2Cl)c2cc3sc(C)cc3n12,-,.,-,-,.,89µM
